The list is not random: actives were taken first. Their share in the collection is about 2%.
Insulin prom inh – inhibitors of insulin promoter-driven GFP, primary screen, imaging, TRM-6 cells (human fetal islet line), eGFP reporter, cell count | hit rate 0.9% among 130,000 | AID 1273, 2008 | inhibition, % at 2 µM | reporter expression induced with tamoxifen;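 active = inhibition above the mean plus 3 SD, with well images judged a real hit on visual review, cut at about 60% in these data, passing the limit was not always enough; inconclusive = inhibition over the cutoff but images rejected on review; inactive = inhibition not above the cutoff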
eIF4E-4G inh – eIF4E–eIF4G protein interaction inhibitors, primary screen, biochemical, uHTS, TR-FRET, eIF4GI fragment. Eukaryotic translation initiation factor 4E (Mus musculus) + Eukaryotic translation …. TR-FRET eIF4E-eIF4GI(517-606) binding, 2 h. AID 782, 2007. inhibition, % at 21.7 µM. hit rate 0.37% among 220,000;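 active = inhibition above about 30%, limit read from the data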
Ins promoter up – insulin promoter activators in MIN6 cells, imaging, high-content screening, mouse beta cells | MIN6 insulin promoter-GFP reporter; hits give high values | z-score at 5 µM | hit rate 0.3% among 190,000 | AID 1625, 2009;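 active = z-score above 3 at 5 µM with at least 500 cells counted in the well; inconclusive = wells under 500 cells, flagged as cytotoxic or low count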
Autophagy mod – autophagy modulators in MEF cells, primary screen, imaging, high-content, MEF GFP-LC3. hit rate 0.98% among 190,000. MEF GFP-LC3 puncta imaging; test concentration mostly 10 µM. calls only at 10 µM (by protocol);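 active = percentage of spot-positive cells more than 3 SD above its plate mean, without a fluorescence outlier flag or 80% toxicity; inconclusive = no clear call, values can overlap the other calls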
PERK inh – block of dimerizer-induced PERK translation repression, primary screen, PERK inhibitor project, CHO PERK-DD cells, SEAP luminescence, HTS; Eukaryotic translation initiation factor 2-alpha kinase 3 (Homo sapiens), Q9NZJ5; CHO PERK-DD fusion, SEAP luminescence translation reporter; hit rate 0.17% among 220,000; AID 1416, 2008; inhibition, % at 5.6 µM;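 active = inhibition above the mean inhibition of all tested compounds plus 3 SD, set separately per screening campaign, cut at about 2.9% in these data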;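 note: PERK kinase domain activated by AP20187 dimerizer at 100 nM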
Numbers stand for hits; – = inactive; ? = inconclusive; · = not tested or not shown; + = active, no number; [ ] = dose if it differs, or a comment.

SMILES	Insulin prom inh	eIF4E-4G inh	Ins promoter up	Autophagy mod	PERK inh
CC(C)(C)C(=O)Nc1ccc(S(=O)(=O)c2ccc(NC(=O)C(C)(C)C)cc2)cc1	75	–	–	–	–
Cc1ccccc1CN(C)CC(=O)NC(C)CCc1ccccc1 (centres undefined)	·	–	–	+	–
Cc1ccc2c(c1)C(=O)C(=O)N2CCOc1ccccc1	·	–	–	–	–
O=C(O)c1cccc(-n2cccc2/C=C2/NC(=O)N(c3ccc(Cl)cc3)C2=O)c1	–	71	–	–	–
Cc1c(Nc2cc(N3CCOCC3)c3nonc3c2[N+](=O)[O-])c(=O)n(-c2ccccc2)n1C	·	–	–	–	–
CCOC(=O)Cc1csc(NC(=O)CC)n1	·	–	–	–	–
Cc1ccc(-c2ccc(/C=C(\C#N)C(=O)Nc3cc(C)nn3-c3ccccc3)o2)cc1	·	–	·	+	–
O=C(Nc1ccccc1N1CCN(c2ccccc2)CC1)C12CC3CC(CC(C3)C1)C2	–	–	–	+	–
O=C1NCCCC1C(=O)Nc1ccccc1C(F)(F)F (centres undefined)	–	–	–	–	–
OCCC1CN(C/C(Cl)=C/c2ccccc2)CCN1C1CCCC1 (centres undefined)	·	–	–	+	–
COc1ccc(NC(=O)C2CCCN2C(=O)Nc2ccccc2)cc1OC (centres undefined)	–	–	–	–	–
Cc1ccc(/C=C/C(=O)NCc2ccccn2)o1	66	–	–	–	–
Cc1ccc(C)c(NC(=O)C(C)CC2COCCO2)c1 (centres undefined)	·	–	3.5	–	–
Cc1cc(N/N=C/c2ccc([N+](=O)[O-])o2)nc2ccccc12	·	–	·	+	–
C=CCSc1nc(N)c2c(C)c(C)sc2n1	·	–	·	–	–
COc1ccc(Cn2c(CCC(=O)O)nc3cccnc32)cc1	–	–	–	–	–
CCC(NC(=O)Nc1cc(C)on1)(C(F)(F)F)C(F)(F)F	·	–	–	·	3.2
Cc1ccc([N+](=O)[O-])cc1N=C(c1cccc([N+](=O)[O-])c1)N1CCOCC1	–	–	·	–	9.5
C[C@@H](O)C1NC(=O)[C@H](CCCCN)NC(=O)c2cc([N+](=O)[O-])cc(I)c2NCCC[C@@H](C(N)=O)NC1=O (some centres undefined)	–	34	–	–	–
CC1(C)CC(=O)c2c(O)cc(OCc3ccc(Br)cc3)cc2O1	–	–	–	–	–
CSc1nc(=S)n(Cc2ccccc2)c(C)c1C(C)=O	–	–	–	+	–
CC1=CC2=NC(=O)CC(C)(C(=O)N(CC(=O)NC3CCCC3)c3cc(C)cc(C)c3)N2C=C1 (centres undefined)	·	35.4	–	–	–
CCN1C/C(=C\c2cccc([N+](=O)[O-])c2)C(=O)/C(=C/c2cccc([N+](=O)[O-])c2)C1	100	–	–	–	–
CC(C)=CCN1CCN(C/C(Cl)=C/c2ccccc2)CC1CCO (centres undefined)	·	–	–	·	–
Cc1cc([N+](=O)[O-])nn1Cc1ccc(C(=O)N/N=C/c2ccc(O)cc2O)cc1	–	–	–	–	–
SMILES	Insulin prom inh	eIF4E-4G inh	Ins promoter up	Autophagy mod	PERK inh
CCOC(=O)N1CCC(NC(=O)C2CCCN(Cc3nc(-c4cccc(Cl)c4)oc3C)C2)CC1 (centres undefined)	·	–	?	–	–
O=C(Nc1nc(-c2cccc3ccccc23)cs1)c1cnccn1	–	–	–	–	–
O=C(CCCc1nc(-c2ccccc2Cl)no1)NC1CCCCC1	–	–	–	+	–
CCCCCCn1nc(C(=O)Nc2nc3c(s2)CCCC3)c2ccccc2c1=O	·	–	–	–	–
Cc1ccc(S(=O)(=O)NC(=O)c2cc(C)n(-c3ccc(N(C)C)cc3)c2C)cc1	·	–	–	–	–
Cc1ccc(NC(=O)CN(C)C(=O)/C=C/c2cccs2)cc1	–	–	–	–	–
CCC(c1nc2ccccc2c(=O)n1CCN1CCOCC1)N1C(=O)c2ccccc2C1=O (centres undefined)	65.5	–	–	–	–
O=C(CSc1n[nH]c(-c2cc(Cl)ccc2Cl)n1)NCCN1C(=O)CSC1=O	–	–	–	–	–
Cn1cc(S(=O)(=O)N2CCN(c3cccc(Cl)c3)CC2)c(=O)n(C)c1=O	·	–	–	·	–
Cc1ccc(CNS(=O)(=O)NCc2cccs2)cc1	77	–	–	–	–
Cc1cc(N2CCOCC2)n2nc(C)c(-c3ccccc3)c2n1	–	89	–	–	–
